Assay results published in the supplement of paper PMC10941209.
Values without a mark were called inactive.

test system: Toxoplasma gondii RH 2F1 tachyzoites (intracellular in HFF); experiment: parasite survival relative to DMSO control; higher = less antiparasitic activity, active = 20 or less; conditions: 1 µM; 72 h
Method in brief: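 Survival is the β-galactosidase-derived signal from intracellular Toxoplasma gondii RH-2F1 tachyzoites, expressed as a percentage of infected wells treated with DMSO. HFF cells (5 × 10^3 cells/well, 96-well plates) were infected with 5 × 10^3 parasites in D2 medium for 3 h and then treated with compound at 1 μM for 72 h at 37°C in 5% CO2. After lysis, CPRG was added and absorbance at 570 nm was read at 30 min, with 2 or more biological replicates.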

| Compound | parasite survival |
| --- | --- |
| CCc1cc(O)c(Oc2ccc(C(N)=O)cc2F)cc1F | 71.5% |
| COc1ccc(NC(=O)CC2Sc3ncnn3C2=O)cc1 (stereo not given) | 22.1% |
| O=C(Nc1ccc(F)cc1)c1nn(-c2ccccc2)c(=O)cc1Cl | 42.6% |
| Fc1cccc(Cl)c1C1CC(c2ccc(Cl)cc2)Nc2nnnn21 (stereo not given) | 79.9% |
| Cc1cc(C)n2nc(C(=O)NS(=O)(=O)c3c(C)cccc3OC(F)(F)F)nc2n1 | 45.7% |
| CC(=O)N1CCN(c2ccc(OCC3COC(Cn4ccnc4)(c4ccc(Cl)cc4Cl)O3)cc2)CC1 (stereo not given) | 58.4% |
| O[C@@](Cn1cnnn1)(c1ccc(F)cc1F)C(F)(F)c1ccc(-c2ccc(OCC(F)(F)F)cc2)cn1 | 28.8% |
| CCO/N=C/c1ccc(OCCCCN2CCN(c3ccncc3)C2=O)cc1 | 47.7% |
| CN1c2ccc(Cl)cc2N(c2ccccc2)C(=O)c2cn(Cc3ccc(CN4CCOCC4)cc3)nc21 | 44% |
| C=CCc1cc(Cc2cnc(N)nc2N)cc(OC)c1O | 29.8% |
| COC(=O)Nc1nc2cc([S+]([O-])c3ccccc3)ccc2[nH]1 (stereo not given) | 59.2% |
| FC(F)(F)Oc1ccc(Nc2ccc3cccc(Cl)c3n2)cc1 | 41.4% |
| CCc1nc(N)nc(N)c1C#CC(C)c1cc(OC)cc(-c2ccncc2)c1 (stereo not given) | 4.08% (active) |
| Nc1nc(O)c2ncn([C@@H]3O[C@H](CO)[C@@H](O)[C@H]3F)c2n1 | 75.9% |
| C[N+]1(C)CCCC(OC(=O)C(O)(c2ccccc2)c2ccccc2)C1 (stereo not given) | 61.6% |
